# In PubChem BioAssay (NCI):
# Several values for one entry are separate records, joined by “and”; a condition that tells them apart may be missing. Identical values can stand only once. Compounds without any hit were thinned out: in the full panel of roughly 83,000, 20% have a hit.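 Growth was measured after 48 h exposure to one concentration of compound in 96-well plates. Values under 10 count as active.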 Unmarked numbers belong to inactive results. Activity calls are given as the source filed them.
# Experiments:
# Experiment in all cases: NCI-60 one-dose screen, 48 h (100 = growth as untreated, 0 = no growth, -100 = all killed)
# HCT-15 colon = settings: 10 µM
# HT29 colon = settings: 10 µM
# SNB-75 CNS = settings: 10 µM
# U251 CNS = settings: 10 µM unless noted
# PC-3 prostate = settings: 10 µM
# SK-MEL-5 melanoma = settings: 10 µM unless noted
# UACC-62 melanoma = settings: 10 µM
# LOX IMVI melanoma = settings: 10 µM unless noted
# SK-MEL-28 melanoma = settings: 10 µM
# SNB-19 CNS = settings: 10 µM
SMILES,growth (HCT-15 colon),growth (HT29 colon),growth (SNB-75 CNS),growth (U251 CNS),growth (PC-3 prostate),growth (SK-MEL-5 melanoma),growth (UACC-62 melanoma) [%],growth (LOX IMVI melanoma),growth (SK-MEL-28 melanoma),growth (SNB-19 CNS)
O=C1C=CC(=CC=C2C=CN(CCCCCCCCCCCO)C=C2)C=C1,89.8%,22.5%,53.4%,25%,17.5%,-54.3% (active),29.6,18.8%,37.6%,–
CCC(C)(C)c1cc(O)c(C(C)(C)CC)cc1O,43.8%,28.5%,52.1%,30.4%,32.3%,22.8%,–,13%,43.5%,21.8%
N=S(c1ccccc1[N+](=O)[O-])c1ccccc1[N+](=O)[O-],-49.6% (active),-32.7% (active),–,84.5%,89.4%,50.3%,–,3.28% (active),77.5%,108%
CS(=O)(=O)OC1CC(n2ccc(=O)[nH]c2=O)OC1COC(c1ccccc1)(c1ccccc1)c1ccccc1 (stereo not drawn),93.7%,96.1%,103%,–,91.3%,101%,–,–,104%,99.8%
C[n+]1c2cc(N)ccc2cc2ccc(N)cc21,19.6% [middle of 4 runs],4.57% (active) [middle of 4 runs],–,1.21% (active) [middle of 4 runs],–,–,–,1.35% (active) [middle of 4 runs],–,–
O=[N+]([O-])C1=C(c2ccccc2)SC=C(c2ccccc2)S1,58.7%,69.8%,92.7%,51.5%,62%,87%,–,4.56% (active),88.2%,78.3%
COC(=O)C1C(O)C(C)C(O)C(C)C=C(C)C2=C3C(=C(C)C(=O)c4c(O)c(c(C)c(OC(C)=O)c43)NC(=O)C(C)=C/C=C\C(C)C(O)C(C)C1O)OCO2 (stereo not drawn),115%,114%,90%,110%,–,110%,103,102%,118%,109%
CCO/C=C1\SC(=S)N(c2cccc(O)c2)C1=O,104%,98.5%,74.7%,102%,98%,99.4%,–,103%,102%,96.3%
COC(=O)C1=COC(C)C2C[n+]3ccc4c([nH]c5ccccc54)c3CC12 (stereo not drawn),104% and 101%,99.4% and 81.3%,83.3% and 92.8%,101% and 88.4%,92% and 75.7%,100% and 93.6%,–,98.9% and 98%,106% and 103%,101% and 90.3%
O=C1NC(=O)c2cc([N+](=O)[O-])ccc21,107%,109%,–,109%,101%,104%,–,104%,120%,109%
Cc1nc(N=C(N)N)nc2ccc3ccccc3c12,71.8%,1.55% (active),-10.3% (active),-17% (active),-19.2% (active),2.88% (active),–,2.45% (active),-0.847% (active),-11.5% (active)
CCCCCC(C)c1ccc(O)c(C)c1 (stereo not drawn),103%,103%,92.1%,107%,103%,104%,–,98%,111%,–
